Measured values published in PubChem BioAssay (EPA / NIEHS).
Records with an inconclusive call do not appear. Some structures have more than one record in an assay (separate samples or runs), and their calls can disagree. Active and inactive are the calls of the source. Rule for the calls, unless noted: active = hit-call score of the fitted dose curve at least 0.9, where 1 is the maximum; inactive = score below 0.9.

Legend:
[1] = read-out: Interleukin-8 (IL8), CXCL8 (gene 3576); experiment: BSK_3C_IL8: BioMAP Diversity Plus: 3C Assay for Interleukin-8 (IL8) Biomarker Activity (AID 2283020); conditions: primary human endothelial cells (HUVEC); actives raise or lower the signal
Outline: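 Primary human umbilical vein endothelial cells (3C system) were exposed to test chemical for 24 h, then IL-8 was quantified by ELISA. Responses were fitted bidirectionally against DMSO vehicle as baseline.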

[2] = read-out: Monokine induced gamma interferon (MIG), CXCL9 (gene 4283); experiment: BSK_3C_MIG: BioMAP Diversity Plus: 3C Assay for Monokine induced gamma interferon (MIG) Biomarker Activity (AID 2283021); conditions: primary human endothelial cells (HUVEC); actives raise or lower the signal;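 for AC50: MIG protein level measured by immunoassay in the treated endothelial cultures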
Outline: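 Primary human umbilical vein endothelial cells in the 3C system were exposed to chemical for 24 h, after which MIG was quantified by ELISA. Activity was fitted bidirectionally against DMSO as negative control and baseline.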

[3] = molecular target: human Vitamin D Receptor (VDR), VDR (gene 7421) (UniProt P11473); experiment: ATG_VDR_TRANS: Attagene TRANS-FACTORIAL HepG2 Assay for human Vitamin D Receptor (VDR) (AID 2283022; active = hit-call score of the fitted dose curve at least 0.9, where 1 is the maximum)
Chain of human Vitamin D Receptor (VDR), VDR (gene 7421) (P11473 whole entry, looked up, the tested form may be a part): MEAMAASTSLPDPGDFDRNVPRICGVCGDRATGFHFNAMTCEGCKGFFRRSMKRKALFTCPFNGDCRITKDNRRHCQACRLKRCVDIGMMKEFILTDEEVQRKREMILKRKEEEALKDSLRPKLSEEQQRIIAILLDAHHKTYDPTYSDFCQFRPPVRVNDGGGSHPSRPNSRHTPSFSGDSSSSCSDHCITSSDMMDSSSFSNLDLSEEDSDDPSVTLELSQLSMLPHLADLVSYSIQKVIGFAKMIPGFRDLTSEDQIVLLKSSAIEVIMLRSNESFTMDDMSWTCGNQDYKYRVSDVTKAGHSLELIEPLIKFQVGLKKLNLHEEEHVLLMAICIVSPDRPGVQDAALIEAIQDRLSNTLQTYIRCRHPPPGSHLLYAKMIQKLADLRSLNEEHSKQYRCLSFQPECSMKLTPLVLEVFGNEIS
Outline: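 RT-PCR/capillary electrophoresis read-out of reporter mRNA induction in transiently transfected HepG2; 24 h dosing; chimeric NR-Gal4 (TRANS format); gain-of-signal fit against DMSO baseline.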

[4] = BSK_3C_SRB: Viability Assessment in the BioMAP Diversity Plus: 3C Assay (AID 2283023); conditions: primary human endothelial cells (HUVEC);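 note: cells read 24 h after compound dosing; fitted both ways against DMSO so a hit may be signal rise or drop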
Outline: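 HUVEC, 24 h post-dose; 10% TCA fix, 0.1% SRB stain, A560 nm. Bidirectional curve fit vs DMSO negative control.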

[5] = read-out: Pselectin, SELP (gene 6403); experiment: BSK_4H_Pselectin: BioMAP Diversity Plus: 4H Assay for Pselectin Biomarker Activity (AID 2283026); conditions: primary human endothelial cells (HUVEC); actives raise or lower the signal
Outline: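 Primary human umbilical vein endothelial cells were exposed to test chemical for 24 h, then cell-surface P-selectin was quantified by ELISA. Activity was fitted bidirectionally against DMSO as negative control and baseline.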

[6] = BSK_BE3C_SRB: Viability Assessment in the BioMAP Diversity Plus: BE3C Assay (AID 2283028); conditions: primary human bronchial epithelial cells
Outline: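 Primary human bronchial epithelium; chemical dosing, 24 h; 10% TCA fix, 0.1% SRB stain, A560; bidirectional fit vs DMSO baseline.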

[7] = read-out: Thrombomodulin, THBD (gene 7056); experiment: BSK_3C_Thrombomodulin: BioMAP Diversity Plus: 3C Assay for Thrombomodulin Biomarker Activity (AID 2283029); conditions: primary human endothelial cells (HUVEC); actives raise or lower the signal
Outline: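 Primary human umbilical vein endothelial cells (3C system) were exposed to chemical for 24 h, then thrombomodulin levels were measured by ELISA. Activity was fitted bidirectionally against the DMSO negative control as baseline.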

[8] = read-out: Urokinase-type plasminogen activator receptor (uPAR), PLAUR (gene 5329); experiment: BSK_4H_uPAR: BioMAP Diversity Plus: 4H Assay for Urokinase-type plasminogen activator receptor (uPAR) Biomarker Activity (AID 2283030); conditions: primary human endothelial cells (HUVEC); actives raise or lower the signal
Outline: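 HUVEC, 24 h post-dose; uPAR by ELISA; bidirectional fit vs DMSO baseline.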

[9] = read-out: Vascular endothelial growth factor receptor 2 (Homo sapiens) (UniProt P35968); experiment: BSK_4H_VEGFRII: BioMAP Diversity Plus: 4H Assay for Vascular endothelial growth factor receptor 2 (VEGFR2) Biomarker Activity (AID 2283031); conditions: primary human endothelial cells (HUVEC); actives raise or lower the signal
Outline: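 HUVEC (human primary), 4H system; 24 h post-dose; VEGFRII by ELISA; bidirectional curve fit vs DMSO baseline; gain or loss of signal scored.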

[10] = read-out: Human Leukocyte Antigen - DR isotype (HLADR), HLA-DRA (gene 3122); experiment: BSK_BE3C_HLADR: BioMAP Diversity Plus: BE3C Assay for Human Leukocyte Antigen - DR isotype (HLADR) Biomarker Activity (AID 2283032); conditions: primary human bronchial epithelial cells; actives raise or lower the signal
Outline: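 Human primary bronchial epithelial cells in the BE3C system were exposed to chemicals for 24 h, after which HLA-DR levels were quantified by ELISA. Activity was fitted bidirectionally, gain or loss of signal, against DMSO as negative control and baseline.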

[11] = read-out: Vascular cell adhesion molecule 1 (VCAM1), VCAM1 (gene 7412); experiment: BSK_4H_VCAM1: BioMAP Diversity Plus: 4H Assay for Vascular cell adhesion molecule 1 (VCAM1) Biomarker Activity (AID 2283033); conditions: primary human endothelial cells (HUVEC); actives raise or lower the signal
Outline: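 Primary human umbilical vein endothelial cells were exposed to chemicals for 24 h, after which VCAM-1 was quantified by ELISA. Responses were fitted bidirectionally against DMSO as negative control and activity baseline.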

[12] = read-out: Interferon-gamma inducible Protein 10 (IP10), CXCL10 (gene 3627); experiment: BSK_BE3C_IP10: BioMAP Diversity Plus: BE3C Assay for Interferon-gamma inducible Protein 10 (IP10) Biomarker Activity (AID 2283034); conditions: primary human bronchial epithelial cells; actives raise or lower the signal
Outline: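 Human primary bronchial epithelial cells were exposed to chemicals for 24 hours, after which IP-10 levels were measured by ELISA. Data were fitted bidirectionally against DMSO, which served as the negative control and activity baseline.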

[13] = read-out: Monokine induced gamma interferon (MIG), CXCL9 (gene 4283); experiment: BSK_BE3C_MIG: BioMAP Diversity Plus: BE3C Assay for Monokine induced gamma interferon (MIG) Biomarker Activity (AID 2283035); conditions: primary human bronchial epithelial cells; actives raise or lower the signal;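 note: MIG protein measured by ELISA in BE3C cultures after 24 h of dosing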
Outline: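 MIG level was determined by ELISA after 24 h chemical treatment of primary human bronchial epithelial cells. Values were fitted bidirectionally with DMSO as the negative control and activity baseline.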

[14] = read-out: Plasminogen activator inhibitor-1 (PAI1), SERPINE1 (gene 5054); experiment: BSK_BE3C_PAI1: BioMAP Diversity Plus: BE3C Assay for Plasminogen activator inhibitor-1 (PAI1) Biomarker Activity (AID 2283037); conditions: primary human bronchial epithelial cells; actives raise or lower the signal
Outline: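 Human primary bronchial epithelial cells were exposed to chemical for 24 h, then PAI-1 was quantified by ELISA. Activity was fitted bidirectionally relative to the DMSO negative control baseline.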

[15] = read-out: urokinase plasminogen activator (uPA), PLAU (gene 5328); experiment: BSK_BE3C_uPA: BioMAP Diversity Plus: BE3C Assay for urokinase plasminogen activator (uPA) Biomarker Activity (AID 2283038); conditions: primary human bronchial epithelial cells; actives raise or lower the signal;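 note: uPA protein level quantified by ELISA in cell cultures; uPA read one day after compound addition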
Outline: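 ELISA read-out of uPA in human lung primary bronchial epithelial cultures, 24 h post-dosing. Gain or loss of signal fitted bidirectionally relative to DMSO baseline; cytotoxicity checked in parallel cultures via SRB total protein stain.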

[16] = read-out: Urokinase-type plasminogen activator receptor (uPAR), PLAUR (gene 5329); experiment: BSK_BE3C_uPAR: BioMAP Diversity Plus: BE3C Assay for Urokinase-type plasminogen activator receptor (uPAR) Biomarker Activity (AID 2283039); conditions: primary human bronchial epithelial cells; actives raise or lower the signal;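 note: uPAR protein level measured by ELISA on the cells; cells exposed to compound for one day before measurement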
Outline: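 Primary human bronchial epithelial cells were dosed with chemical and harvested 24 h later; uPAR was quantified by ELISA. Activity was fitted bidirectionally against DMSO as negative control and baseline.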

[17] = read-out: Matrix Metallopeptidase 1 (MMP1), MMP1 (gene 4312); experiment: BSK_BE3C_MMP1: BioMAP Diversity Plus: BE3C Assay for Matrix Metallopeptidase 1 (MMP1) Biomarker Activity (AID 2283024); conditions: primary human bronchial epithelial cells; actives raise or lower the signal
Outline: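 Primary human bronchial epithelial cells were dosed with test chemicals, and MMP1 levels were measured by ELISA 24 h later. Data were fitted bidirectionally against DMSO as the negative control and activity baseline.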

[18] = BSK_3C_Vis: BioMAP Diversity Plus: 3C Assay for Morphology Visualization (AID 2283025); conditions: primary human endothelial cells (HUVEC);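 note: fitted both ways so gain or loss versus DMSO counts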
Outline: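 Human umbilical vein endothelial cells in the 3C system were imaged by light microscopy 24 h after chemical dosing to record cell morphology. Activity was fitted bidirectionally against DMSO as negative control and baseline; the endpoint serves as a background control.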

[19] = read-out: Transforming growth factor beta 1 (TGFb1), TGFB1 (gene 7040); experiment: BSK_BE3C_TGFb1: BioMAP Diversity Plus: BE3C Assay for Transforming growth factor beta 1 (TGFb1) Biomarker Activity (AID 2283036); conditions: primary human bronchial epithelial cells; actives raise or lower the signal
Outline: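 Human primary bronchial epithelial cells (BE3C system) were dosed with chemical and TGF-b1 levels measured by ELISA at 24 h. Activity was fitted bidirectionally relative to DMSO negative control as baseline.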

Measured: AC50

CC(CCC(=O)O)(c1ccc(O)cc1)c1ccc(O)cc1
not listed: [17] | [18] | [19]
inactive: all other assays above

Oc1ccccc1Cc1ccccc1O
active: [7] 11.7 µM | [14] 18 µM
inactive: [1] | [2] | [3] | [4] | [17] | [5] | [6] | [7] | [8] | [9] | [10] | [11] | [12] | [13] | [14] | [15] | [16]

CCCCCCCCCCCC(C)=O
active: [1] 28.6 µM | [2] 35 µM | [4] 29.9 µM | [17] 0.016 µM | [18] 37.8 µM | [5] 28.1 µM | [11] 29.6 µM | [12] 20 µM
inactive: all other assays above

Fc1ccc(Br)cc1
inactive: all assays above
